Screens from PubChem BioAssay.
APOBEC3G inh: blocks human APOBEC3G single-stranded DNA deamination; Q9HC16; recombinant A3G, ssDNA deamination FAM/TAMRA fluorescence; inhibition, % at 20 µM; 330,000 compounds, 0.28% hits; AID 493012;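 active = inhibition of at least 40% at 20 µM, with no more than 30% in the related APOBEC3A deaminase screen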;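 note: plate controls were DMSO wells with A3G for no effect and wells lacking A3G enzyme for full effect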
Target sequence (Q9HC16 whole entry, looked up): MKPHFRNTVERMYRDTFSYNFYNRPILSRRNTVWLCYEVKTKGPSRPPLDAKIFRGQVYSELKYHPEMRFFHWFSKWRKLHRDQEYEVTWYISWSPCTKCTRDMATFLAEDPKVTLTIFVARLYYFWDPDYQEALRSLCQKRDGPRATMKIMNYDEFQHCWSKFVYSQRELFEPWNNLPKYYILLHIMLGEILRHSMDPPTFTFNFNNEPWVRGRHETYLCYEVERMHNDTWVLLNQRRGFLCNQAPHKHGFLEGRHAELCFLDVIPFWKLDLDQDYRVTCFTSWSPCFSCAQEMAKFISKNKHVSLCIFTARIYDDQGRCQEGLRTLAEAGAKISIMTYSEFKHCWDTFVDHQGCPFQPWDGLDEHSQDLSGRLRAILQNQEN
NALP1 yeast inh: blocks the NALP1 inflammasome reconstituted in yeast | S. cerevisiae NALP1/ASC/caspase-1 growth, X-gal OD620, 72 h | 280,000 compounds, 0.61% hits | inhibition, % at 10 µM; in the data active = inhibition mostly above about 24%, no sharp cut-off; inactive = mostly below about 32%
APOBEC3A inh: blocks human APOBEC3A ssDNA deamination; P31941; recombinant A3A, FAM/TAMRA ssDNA deamination fluorescence; inhibition, % at 20 µM; 330,000 compounds, 0.41% hits; AID 493011;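 active = at least 40% inhibition at 20 µM here, with at most 30% in a related deaminase screen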;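 note: plate controls were A3A with DMSO for no effect and wells lacking A3A enzyme for full effect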
Target sequence (P31941 whole entry, looked up): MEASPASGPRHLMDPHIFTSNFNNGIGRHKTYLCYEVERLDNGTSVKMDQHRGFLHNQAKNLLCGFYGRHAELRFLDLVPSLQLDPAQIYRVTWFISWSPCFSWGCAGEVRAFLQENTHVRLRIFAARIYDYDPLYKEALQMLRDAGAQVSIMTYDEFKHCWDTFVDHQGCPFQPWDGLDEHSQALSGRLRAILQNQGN
PolyA inh: yeast polyadenylation inhibition; AID 1875; S. cerevisiae SKY197-pL101 polyadenylation reporter, beta-gal luminescence; efflux-impaired pdr1/pdr3 knockout yeast; score 100 = 6 SD above DMSO; activity score, % at 12 µM; 300,000 compounds, 0.02% hits;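 active = lowest replicate activity score at least 50, where 100 means six control SD above control mean; inconclusive = lowest score under 50 but half or more replicates reach 50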;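 note: yeast exposed to compound for 9 h at 30 °C; higher score means more reporter readthrough which indicates perturbed polyadenylation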
A3A conf: confirmation of human APOBEC3A DNA deaminase inhibitors; shares compounds with APOBEC3A inh; recombinant A3A, ssDNA deaminase UDG fluorescence assay; inhibition, % at 20 µM; 1,400 compounds, 63% hits; AID 493151;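 active = inhibition reaching a set limit, 80% of the first screen's cutoff, at 20 µM in any replicate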;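 note: plate controls were DMSO wells with A3A for no effect and wells lacking A3A enzyme for full effect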
UDG A3A counter: counter-screen for APOBEC3A inhibitors: UDG. shares compounds with APOBEC3A inh. UDG counterscreen, FAM/TAMRA uracil oligo fluorescence. inhibition, % at 20 µM. 1,000 tested, under 10 active. AID 504714; call rule not given here
Active calls of the source: *; ? = inconclusive; nt = no result given. Compounds with a hit are over-represented: about 1.2% of the library has one in this group of screens.

SMILES | APOBEC3G inh | NALP1 yeast inh | APOBEC3A inh | PolyA inh | A3A conf | UDG A3A counter
Cc1cc(C)n(CCc2nc(-c3cc4ccccc4o3)cs2)n1 | -2.4 | 7.6 | -3.1 | -14.5 | nt | nt
Cc1cc(C)n2nc(SCC#N)nc2n1 | 3.6 | 14.9 | 97.1* | 0.6 | -1.2 | nt
COc1ccc(CC(=O)N/N=C/c2ccc(-c3cccc(C(=O)O)c3)o2)cc1OC | 5.7 | -2.1 | 41.8* | 5.4 | 24.7 | nt
CCNC(=O)Cn1cc(C#N)c2ccccc21 | 19.6 | 12.2 | 53.5* | -6.4 | 11.1 | nt
CN(CC(=O)Nc1cccc(F)c1)C(=O)Cn1c(=O)cnc2ccccc21 | -8.3 | nt | 2.3 | -7.9 | nt | nt
CC(C)[C@@H](COc1ccccc1)N1CCN(Cc2ccccc2)CCC1=O | -3.3 | 19.2 | 1.7 | 8.0 | nt | nt
CCOC(=O)c1c(C)c(-c2ccccc2)n(CC(=O)NCCCN(CC)CC)c1C | -3.5 | 5.5 | -3.1 | -7.7 | nt | nt
Cc1ccc(NC(=O)c2ccc([N+](=O)[O-])o2)cc1S(=O)(=O)N1CCOCC1 | 2.1 | -6.6 | 3.5 | -3.6 | nt | nt
COc1ccc(NC(C)=O)cc1NC(=O)C1CCN(C(=O)Nc2ccccc2)CC1 | -6.2 | nt | -1.8 | 9.6 | nt | nt
CN1CCN(c2nnc(-c3ccccc3)c(-c3ccccc3)n2)CC1 | 14.4 | 13.1 | 66.0* | -16.6 | 27.0* | -3.6
Cc1nc2ccc(NC(=O)C3COc4ccccc4O3)cc2s1 (stereo not given) | 15.7 | nt | 49.5* | 10.9 | 60.1* | 1.9
CCOC(=O)c1c(/N=C/c2ccc(O)cc2O)sc2c1CCC2 | -9.1 | 2.3 | -4.8 | -3.8 | nt | nt
CC1CC(C)(C)OC(C[N+]2(C)CCCCC2)O1 (stereo not given) | 20.2 | -4.7 | 48.8* | -0.8 | 76.5* | 3.0
O=C(NCC1CCCO1)c1ccccc1 (stereo not given) | -5.7 | nt | -4.4 | 6.9 | nt | nt
CC1=CC(C)C(CN(CCC[N+](C)(C)C)C(=O)Nc2ccccc2)C(C)C1 (stereo not given) | 24.9 | -5.0 | 58.1* | -7.9 | 27.8* | -2.1
O=C(NNC(=S)NC(=O)c1ccccc1[N+](=O)[O-])c1ccccc1 | -5.7 | 4.8 | -1.2 | 3.9 | nt | nt
C/C(=N\NC(=O)CN1CCCCC1)c1cccc([N+](=O)[O-])c1 | -4.8 | nt | 1.2 | 7.4 | nt | nt
CCCCN(C(=O)c1ccco1)C1CCS(=O)(=O)C1 (stereo not given) | -8.7 | nt | 65.0* | -7.8 | 1.6 | 4.2
O=C(NNC(=O)c1ccccc1[N+](=O)[O-])c1ccccc1[N+](=O)[O-] | 3.1 | -4.5 | 4.2 | nt | nt | nt
COc1ccc(C(CC(=O)N2CCCC(C)C2)c2c(OC)cc(OC)c3c(-c4ccccc4)cc(=O)oc23)cc1 (stereo not given) | 17.7 | 0.1 | 69.1* | -12.2 | 62.6* | -1.2
O=C1CCSc2ccc(Cl)cc2N1Cc1cccc(Cl)c1 | -1.6 | 34.5 | -1.8 | -24.7 | nt | nt
C=CCN1C(=O)C(CC(=O)NCC)SC1=Nc1cc(Cl)ccc1Cl (stereo not given) | -4.2 | 11.0 | 0.2 | -17.9 | nt | nt
CC[n+]1c(C)n(-c2ccccc2)c2ccc(C(=O)OC)cc21 | 12.2 | 9.6 | 43.6* | 2.1 | 40.2* | -2.7
CC1=C(C)CC(C(=O)N2CCN(C/C=C/c3ccccc3)CC2)C(C(=O)O)C1 (stereo not given) | -5.9 | -7.7 | -2.0 | 0.7 | nt | nt
Cc1cc(C(=O)N/N=C/c2cc(Br)c(Br)o2)n[nH]1 | 15.6 | 3.6 | 58.0* | -1.4 | 36.6* | -0.2
SMILES | APOBEC3G inh | NALP1 yeast inh | APOBEC3A inh | PolyA inh | A3A conf | UDG A3A counter
COc1ccc([N+](=O)[O-])cc1NC(=O)C1C2C=CC(C2)C1C(=O)O (stereo not given) | -6.4 | 28.5 | 0.2 | 5.1 | nt | nt
Cc1ccc(CCCOC(=O)CN2CCCCC2)cc1 | -8.5 | 7.4 | -1.7 | -8.6 | nt | nt
Cc1cccc(Nc2nc(-c3ccc(O)cc3O)cs2)n1 | 16.1 | 11.9 | -3.9 | -1.3 | nt | nt
CCOc1ccc(/C=c2\sc3nc(-c4ccco4)nn3c2=O)cc1OCC | 18.9 | 35.5 | 73.8* | nt | 30.6* | -3.9
CCN(CC)C(=S)SCC(=O)c1ccccc1 | 1.0 | 9.2 | 1.7 | -3.0 | nt | nt
O=C(Oc1ccc2c(c1)OCO2)c1cc2c(s1)CCC2 | 28.9 | 18.6 | 62.4* | 3.4 | 79.5* | nt
CN(CC(=O)Nc1c(Cl)cccc1Cl)C(=O)c1cccc(-n2cccc2)c1 | 18.1 | nt | 70.5* | -5.0 | 53.2* | -2.5
COc1cccc2sc(N(CCN(C)C)C(=O)c3ccc4c(c3)CCCC4)nc12 | 3.7 | 38.6 | 2.4 | -11.2 | nt | nt
CCC1CCCCN1C(=O)COc1ccccc1NC(C)=O (stereo not given) | 11.1 | 1.0 | 40.8* | 2.1 | 2.7 | nt
COc1ccc(CCCc2nnc(SCC(=O)Nc3ccc(C)c(C)c3)o2)cc1 | 27.1 | 3.9 | 49.9* | 5.7 | 72.1* | 4.4
CCn1c(C)[n+](CC)c2ccc(C(=O)N(C)c3ccccc3)cc21 | 19.3 | 4.8 | 70.8* | 5.1 | 80.4* | -1.6
C[n+]1cn(CC(O)COCc2ccccc2)c2ccccc21 (stereo not given) | 13.3 | -2.7 | 56.4* | -0.6 | 77.1* | 3.6
COc1ccc(CCN2CCCn3c2nc2c3c(=O)n(CC(C)C)c(=O)n2C)cc1OC | -3.9 | 7.0 | -0.3 | 4.5 | nt | nt
C=CCn1c(SCc2nc3ccccc3nc2C)nnc1-c1ccoc1C | -5.4 | 20.0 | 44.6* | -29.2 | -1.0 | 3.0
COc1ccc(C(CNC(=O)CNC(=O)c2ccc(F)cc2)N2CCCC2)cc1 (stereo not given) | -1.0 | nt | 2.4 | nt | nt | nt
Cc1cc(C)nc(/N=c2/ssnc2Cl)c1 | 2.8 | -3.7 | -3.3 | -51.2 | nt | nt
Oc1[nH]c2ccccc2c1N=Nc1nc(Nc2ccccc2)nc(N2CCOCC2)n1 | 11.5 | nt | 44.5* | 5.5 | 17.2 | nt
C=CCn1c(SCc2nc3sc(C(=O)O)c(C)c3c(=O)[nH]2)nnc1-c1ccc(C(C)(C)C)cc1 | -1.4 | -11.7 | 40.1* | -7.6 | 30.4 | -1.4
CC(=O)Nc1ccc(NC(=O)C2CC(=O)N(Cc3ccco3)C2)cc1 (stereo not given) | -0.7 | nt | 47.3* | nt | 22.1 | 3.2
O=C(Nc1ccc(C(=O)c2ccccc2)cc1)c1ccccc1 | -0.9 | 7.1 | 3.5 | 19.4 | nt | nt
O=[N+]([O-])c1ccc(/C=[N+](\[O-])[C@@H]2CCCC[C@@H]2/[N+]([O-])=C/c2ccc([N+](=O)[O-])o2)o1 | 12.7 | 2.5 | 32.5 | -15.9 | nt | nt
Cc1cccc(CN2C[C@]34CC[C@@H](C[C@@H]3S2(=O)=O)O4)c1 | -6.1 | 7.4 | -1.8 | -7.3 | nt | nt
CCN(CC)C(=O)c1ccc(/C=C/c2c[nH]c3ccccc23)[n+](C)c1 | 12.8 | 15.5 | 42.1* | -2.7 | 68.4* | 3.6
COc1ccc(-c2nc(SC(C)C(=O)NC3CC3)n[nH]2)cc1 (stereo not given) | -8.4 | nt | -5.5 | nt | nt | nt
CCCCN(C(=O)c1ccc([N+](=O)[O-])o1)c1c(N)n(CCCC)c(=O)[nH]c1=O | -6.7 | nt | 2.3 | 6.1 | nt | nt
SMILES | APOBEC3G inh | NALP1 yeast inh | APOBEC3A inh | PolyA inh | A3A conf | UDG A3A counter
Cc1c(N(C)S(=O)(=O)c2cc(C(=O)N3CCCC3)ccc2Cl)c(=O)n(-c2ccccc2)n1C | 7.2 | 1.6 | 1.1 | 10.6 | nt | nt
CC[n+]1c(C)cc(C)n1-c1ccccc1 | 14.4 | 16.9 | 93.2* | 10.1 | 75.3* | 2.9
COc1ccc(CNC(=O)C2CCN(c3cc(C(=O)Nc4cccc(OC)c4)ccn3)CC2)cc1 | 7.4 | 11.9 | 0.3 | -11.0 | nt | nt
CN(Cc1ccccc1)C1=CC(=[N+]2CCCC2)CC(C)(C)C1 | 19.0 | nt | 57.1* | -2.6 | 69.7* | -1.6
O=C(CN1C(=O)S/C(=C/c2ccccn2)C1=O)N1CCOCC1 | 3.5 | -19.4 | 57.4* | -18.1 | 2.1 | nt
Cc1nc(NC(=O)c2cc3c(s2)CCCCC3)sc1C(=O)N(C)C | -1.6 | 5.4 | 3.6 | 3.0 | nt | nt
